Measles CPE: protection of cells from measles virus; Measles virus-infected cells, CPE protection, absorbance; protection (pct of control), % at 4 µM; 1.5% of 140,000 active; in the data active = protection mostly above about 24%, no sharp cut-off; inactive = mostly below about 26%
HSV augment: increases HSV replication in cells; HSV replication augmentation in cells, fold increase; 0.005% of 220,000 active; maximum fold increase; in the data active = maximum fold increase above about 1.5; inconclusive = no clear call, values can overlap the other calls; tested in PC3 cells
ROMK primary: modulates human ROMK potassium channel activity. B-score at 10 µM. P48048. 2% of 130,000 active. AID 1918. Tet-inducible ROMK, thallium flux fluorescence; actives lie on both sides;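 active = signal ratio slope over the read window, or its plate-corrected B-score, at least 3 SD from the plate mean, either direction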;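 also: B-score of the F/F0 ratio slope over 7 to 12 s after thallium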
Target sequence (P48048 whole entry, looked up): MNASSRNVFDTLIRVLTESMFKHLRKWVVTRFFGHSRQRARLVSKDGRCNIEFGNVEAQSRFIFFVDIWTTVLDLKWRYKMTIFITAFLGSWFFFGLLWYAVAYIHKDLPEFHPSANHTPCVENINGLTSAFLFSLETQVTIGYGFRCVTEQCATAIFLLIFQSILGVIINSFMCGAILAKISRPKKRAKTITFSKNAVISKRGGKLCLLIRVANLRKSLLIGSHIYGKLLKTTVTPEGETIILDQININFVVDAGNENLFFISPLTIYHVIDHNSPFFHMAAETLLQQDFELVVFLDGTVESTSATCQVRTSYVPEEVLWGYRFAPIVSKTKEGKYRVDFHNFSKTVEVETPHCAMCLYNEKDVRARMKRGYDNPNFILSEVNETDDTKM
Cl transport mod: modulates chloride dependent transport by human KCC2; Q9H2X9; KCC2 cells, thallium flux FluoZin-2 fluorescence; B-score of Tl+ flux slope (higher = more flux/activation; lower = inhibition) at 10 µM; 2.2% of 190,000 active;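 active = thallium flux slope and its plate-corrected score both differing from the plate sample mean at a set confidence after two filtering rounds, in either direction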;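 also: slope of fluorescence scaled to starting intensity during 10 to 20 s after thallium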
Arbovirus inh: blocks arbovirus infection; AID 1251; arbovirus infection cell-based antiviral screen; 0.37% of 200,000 active; inhibition, % at 10 µM; in the data active = inhibition above about 30%
KCC2 secondary: KCC2 (human) modulation, secondary assay; normalised thallium flux (F/F0 slope) at 10 µM; HEK293-KCC2, thallium flux, FluoZin2 fluorescence; hits give high values; 15% of 3,700 active; shares compounds with Cl transport mod; AID 1713;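 active = thallium flux slope above the same plate's solvent-only control mean plus 3 SD; inconclusive = the two replicate wells disagree; inactive = no significant difference from solvent-only control wells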
KCC2 bumet counter: thallium flux despite bumetanide block in KCC2 cells, secondary assay 3. shares compounds with Cl transport mod. HEK293-KCC2 + bumetanide/ouabain, thallium flux FluoZin2; hits give high values. normalized thallium flux at 10 µM. 49% of 3,700 active;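 active = thallium entry rate above the same plate's blocked-transporter control wells by more than 3 SD; inconclusive = the two repeat wells disagree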;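 also: raw slope of fluorescence over initial fluorescence between 10 and 20 s after thallium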
KCC2 secondary2: confirmation of human KCC2 transport modulators. 23% of 3,700 active. normalized thallium flux at 10 µM. shares compounds with Cl transport mod. HEK293-KCC2, thallium flux FluoZin2 fluorescence; actives lie on both sides; F/F0 rise rate, 10–20 s post-thallium;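 active = thallium flux slope more than 3 SD above or below the plate's solvent-only control mean, mostly below; inconclusive = the two repeat wells disagreed; inactive = no significant shift from solvent-only controls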
HEK293 Tl flux: parental HEK flux effect, counter-screen | shares compounds with Cl transport mod | HEK293 parental cells, thallium flux FluoZin2, ouabain; baseline-ratio fluorescence slope, 10–20 s after thallium | thallium flux rate (normalised fluorescence) at 10 µM | 46% of 3,700 active;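 active = thallium flux rate significantly above the same plate's solvent-only control wells, beyond their mean plus 3 SD; inconclusive = the two replicate wells gave conflicting results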
KCC2 ouabain: KCC2 (human) modulation, ouabain retest; shares compounds with Cl transport mod; HEK293-KCC2, thallium flux FluoZin2 fluorescence; bidirectional: low = inhibitor, high = activator; raw Tl+ flux slope (below DMSO = inhibition, above = activation) at 10 µM; 48% of 3,700 active; AID 1717;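 active = thallium flux slope beyond 3 SD from same-plate DMSO control mean in most replicates, usually higher, sometimes lower; inconclusive = repeat tests gave conflicting results; inactive = no significant difference from controls in most replicates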;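 also: slope of initial-normalized fluorescence between seconds 10 and 20 after thallium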
HEK293 Tl flux2: counter-screen for KCC2 modulators: effect in parental HEK293 cells | shares compounds with Cl transport mod | 33% of 3,700 active | thallium flux slope at 10 µM | AID 1718 | thallium flux FluoZin-2 fluorescence slope;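 active = thallium flux slope above the same plate's solvent-control mean plus 3 SD in both duplicate wells; inconclusive = duplicate wells that disagreed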;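 also: run without ouabain in cells lacking the KCC2 cotransporter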
Of the large screens only hits and unclear results are named; the others gave an inactive call (follow-up assays come after a bar, where shown). Hits are enriched below; roughly 4% of the tested compounds scored in any of these assays.

CCOC(=O)C1=C(N)OC2=C(C(=O)CC(C)(C)C2)C1c1ccoc1 (centres undefined)	none (no result: Cl transport mod)
O=C(COc1ccccc1)Nc1nnc(-c2ccc(Cl)s2)o1	none (no result: ROMK primary, Cl transport mod) | KCC2 secondary 0.014 | KCC2 bumet counter 0.022 | KCC2 secondary2 inactive | HEK293 Tl flux 0.012 | KCC2 ouabain inactive | HEK293 Tl flux2 0.012
Cc1cc(C)c2nc(SCC(=O)NNC(=O)c3ccco3)c(C)cc2c1	Cl transport mod 4.8 (no result: Measles CPE) | KCC2 secondary inactive | KCC2 bumet counter 0.021 | KCC2 secondary2 inactive | HEK293 Tl flux 0.0098 | KCC2 ouabain inactive | HEK293 Tl flux2 0.013
CCN(CC)CCn1c(=S)[nH]c2ccc(Cl)cc2c1=O	Cl transport mod 24.7 (no result: HSV augment, ROMK primary) | KCC2 secondary inactive | KCC2 bumet counter 0.0173 | KCC2 secondary2 inactive | HEK293 Tl flux inconclusive | KCC2 ouabain 0.03 | HEK293 Tl flux2 inactive
O=C(Cn1[nH]c(=O)c2ccccc2c1=O)NC1CCN(Cc2ccccc2)CC1	Cl transport mod -4.3 (no result: Measles CPE, ROMK primary) | KCC2 secondary inactive | KCC2 bumet counter inactive | KCC2 secondary2 inactive | HEK293 Tl flux inactive | KCC2 ouabain inactive | HEK293 Tl flux2 inactive
O=C(C1CCCN(S(=O)(=O)c2cccc3nsnc23)C1)N1CCc2ccccc2C1 (centres undefined)	Cl transport mod -3.2 (no result: HSV augment) | KCC2 secondary inactive | KCC2 bumet counter inactive | KCC2 secondary2 inactive | HEK293 Tl flux inactive | KCC2 ouabain inactive | HEK293 Tl flux2 inactive
Cc1nn2cc(-c3ccc(Cl)cc3)nc2s1	none (no result: ROMK primary, Cl transport mod)
O=C(Cn1cnc2c(nnn2Cc2ccccc2F)c1=O)OCc1ccccc1	Cl transport mod -7.37 (no result: HSV augment, ROMK primary) | KCC2 secondary inactive | KCC2 bumet counter inactive | KCC2 secondary2 inactive | HEK293 Tl flux inactive | KCC2 ouabain 0.0148 | HEK293 Tl flux2 inactive
O=C(NCc1ccncc1)C(=O)N/N=C/c1cccnc1	none (no result: Measles CPE)
CC(=O)O/N=C/c1c(C)c(C=O)n2ccccc12	none (no result: Measles CPE)
COc1ccc(S(=O)(=O)NC2CC(C)(C)NC(C)(C)C2)c(C)c1C	none (no result: Cl transport mod)
Cc1ccc(C(=O)CCC2CCCC2=O)cc1 (centres undefined)	none
S=c1[nH]nc(-c2ccccc2)n1/N=C/c1cccs1	none (no result: ROMK primary, Cl transport mod) | KCC2 secondary inactive | KCC2 bumet counter 0.04 | KCC2 secondary2 0.043 | HEK293 Tl flux 0.025 | KCC2 ouabain 0.037 | HEK293 Tl flux2 0.027
Cc1csc(NC(=O)CSc2ccc(-c3ccccn3)nn2)n1	Cl transport mod -4.9 (no result: Measles CPE) | KCC2 secondary inactive | KCC2 bumet counter inactive | KCC2 secondary2 0.023 | HEK293 Tl flux inconclusive | KCC2 ouabain 0.012 | HEK293 Tl flux2 inactive
O=C(NC(=O)c1ccc(F)cc1F)Nc1ccc(Cl)cc1	none (no result: Measles CPE, Arbovirus inh)
Cc1ccc(N/N=C/c2c(C)c(C#N)c(=O)n(C)c2O)cc1C	Cl transport mod -3.9 (no result: Measles CPE) | KCC2 secondary inactive | KCC2 bumet counter inactive | KCC2 secondary2 inactive | HEK293 Tl flux inconclusive | KCC2 ouabain inactive | HEK293 Tl flux2 inactive
CCN1C(c2ccc(F)cc2)=CS/C1=C(\C#N)c1nnc2n1-c1ccccc1SC2	Cl transport mod -5.12 (no result: ROMK primary) | KCC2 secondary inactive | KCC2 bumet counter inactive | KCC2 secondary2 inactive | HEK293 Tl flux inactive | KCC2 ouabain 0.0155 | HEK293 Tl flux2 inactive
CCn1c(SCC(=O)N2CCCC2)nc2c1c(=O)n(C)c(=O)n2C	none (no result: ROMK primary, Cl transport mod)
CCOC(=O)CSc1nnc(Cn2nnc3ccccc32)n1-c1ccc(F)cc1	none (no result: Measles CPE, ROMK primary, Arbovirus inh)

Bioassay records deposited in PubChem BioAssay by several laboratories.
